From the supplement of paper PMC13380429

Legend:
[1] = system: Vero E6 infected with SARS-CoV-2; assay: morphology score (similarity to uninfected cells); higher = more like uninfected cells; conditions: 24 h
[2] = system: Vero E6 infected with SARS-CoV-2; assay: SARS-CoV-2 infection rate relative to infected DMSO; higher = more infection, active = 60 or less; conditions: 24 h

Row | Structure (SMILES) | morphology score [1] | SARS-CoV-2 infection rate [2]
1 | Cc1cnc(-c2cnc(NCCNc3ccc(C#N)cn3)nc2-c2ccc(Cl)cc2Cl)[nH]1 (0.833333 µM) | -0.0902 | 108% (inactive)
2 | O=C(NCC(=O)N1CCCCC1)Nc1ccc2nnsc2c1 (10 µM) | -0.144 | 110% (inactive)
3 | COC1(C2=NCCN2)COc2ccccc2O1 (stereo unspecified) (10 µM) | 0.0681 | 92.5% (inactive)
4 | CC(C)(Oc1ccc(Cl)cc1)C(=O)N1CSCC1C(=O)O (stereo unspecified) [timofibrate] (10 µM) | 0.0255 | 106% (inactive)
5 | CC(C)N1Cc2cc(S(C)(=O)=O)ccc2N(CCN2CC=C(c3c[nH]c4cc(F)ccc34)CC2)S1(=O)=O (10 µM) | 0.178 | 97.5% (inactive)
6 | C/C(=C\C(=O)OCCCCCCCCC(=O)O)C[C@@H]1OC[C@H](C[C@@H]2O[C@H]2[C@@H](C)[C@H](C)O)[C@@H](O)[C@H]1O [mupirocin] (10 µM) | 0.0465 | 110% (inactive)
7 | Nc1nc(N)c(N=O)c(OCC2CCCCC2)n1 (10 µM) | 0.621 | 54.5% (active)
8 | Sc1nc2ccccc2s1 [benzo[d]thiazole-2(3H)-thione] (10 µM) | 0.0522 | 104% (inactive)
9 | O=C(O)c1cccnc1C(=O)O [quinolinic-acid] (10 µM) | 0.107 | 108% (inactive)
10 | NCCCC[C@H](NC(=O)[C@@H]1CCCN1C(=O)[C@@H]1CSSC[C@H](NC(=O)CNC(=O)CNC(=O)CN)C(=O)N[C@@H](Cc2ccc(O)cc2)C(=O)N[C@@H](Cc2ccccc2)C(=O)N[C@@H](CCC(N)=O)C(=O)N[C@@H](CC(N)=O)C(=O)N1)C(=O)NCC(N)=O [terlipressin] (10 µM) | 0.0361 | 112% (inactive)
11 | CC(C)CN(C[C@@H](O)[C@H](Cc1ccccc1)NC(=O)O[C@H]1CO[C@H]2OCC[C@H]21)S(=O)(=O)c1ccc(N)cc1 [darunavir] (10 µM) | 0.156 | 107% (inactive)
12 | Cc1ccc(N(CC2=NCCN2)c2cccc(O)c2)cc1 [phentolamine] (10 µM) | -0.00261 | 98% (inactive)
13 | COC(=O)CCc1ccc(OCC(O)CNC(C)C)cc1 (stereo unspecified) [esmolol] (10 µM) | -0.00906 | 116% (inactive)
14 | Cc1cc(NC(=O)C(c2ccccc2)N2CCCc3ccccc32)no1 (stereo unspecified) (10 µM) | 0.018 | 92% (inactive)
15 | Cc1ncc([N+](=O)[O-])n1CCO [metronidazole] (10 µM) | -0.0912 | 118% (inactive)
16 | CCCCc1nc2cc(/C=C/C(=O)NO)ccc2n1CCN(CC)CC (10 µM) | -0.146 | 109% (inactive)
17 | O=C(Nc1ccc(Cl)cc1)Nc1ccc(Cl)c(Cl)c1 [triclocarban] (10 µM) | 0.0739 | 98.5% (inactive)
18 | N[C@@H](Cn1ccc(=O)n(Cc2ccccc2C(=O)O)c1=O)C(=O)O (10 µM) | 0.28 | 79% (inactive)
19 | CCCC[C@H]1C(=O)N(c2ccccc2)N(c2ccc(O)cc2)C1=O [oxyphenbutazone] (0.833333 µM) | 0.131 | 102% (inactive)
20 | C#CCC(Cc1cnc2nc(N)nc(N)c2n1)c1ccc(C(=O)N[C@@H](CCC(=O)O)C(=O)O)cc1 (stereo partly specified) [pralatrexate] (10 µM) | 0.042 | 104% (inactive)
21 | Cc1[nH]c(/C=C2\C(=O)Nc3ccc(S(=O)(=O)N(C)c4cccc(Cl)c4)cc32)c(C)c1C(=O)N1CCN(C)CC1 (10 µM) | 0.493 | 104% (inactive)
22 | Cc1ccc(NC(=O)c2ccc(CN3CC[C@H](N(C)C)C3)c(C(F)(F)F)c2)cc1Nc1nccc(-c2cncnc2)n1 [bafetinib] (0.833333 µM) | 0.358 | 104% (inactive)
23 | COc1ccc(Cl)c(Nc2ncnc3cc(OCC4CCN(C)CC4)c(OC)cc23)c1 (10 µM) | -0.108 | 114% (inactive)
24 | CC12CCC(C(=O)N(CCCCN3CCN(c4ccccn4)CC3)C1=O)C2(C)C (stereo unspecified) [piricapiron] (10 µM) | 0.11 | 103% (inactive)
25 | CN1C(C)(C)CCCC1(C)C [pempidine] (10 µM) | 0.0949 | 96% (inactive)
26 | O=C(CN1C2=NCCN2c2ccccc21)c1ccc(-c2ccccc2)cc1 (10 µM) | 0.646 | 35% (active)
27 | C[N+]1(CCCCC[N+]2(C)CCCC2)CCCC1 [pentolinium] (10 µM) | -0.0223 | 102% (inactive)
28 | CN(C)c1ccc(C(=C2C=CC(=[N+](C)C)C=C2)c2ccc(N(C)C)cc2)cc1 [crystal-violet] (10 µM) | -0.0788 | 114% (inactive)
